# PubChem BioAssay
# Several values for one entry are separate records, joined by “and”; a condition that tells them apart may be missing. Identical values can stand only once. Inconclusive results are not listed. A structure can be active in one record and inactive in another. Activity calls are given as the source filed them. Unless noted, no rule for the calls is given here.
# Legend:
# [1] = liver-stage malaria parasite load reduction – cell-based, known kinase inhibitor set, luminescence, hepatoma host viability (AID 624392); conditions: Plasmodium liver stage in hepatoma cells, luciferase luminescence, concentration not given here; liver cell % of control: measured here: host liver cell viability; parasite % of control: stronger effect = lower value;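 also: infected cells incubated roughly two days before readout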
# [2] = altered dexamethasone sensitivity, NF-kB reporter, cell-based, luciferase, IL-1B stimulus (AID 624486); conditions: IL-1B + dexamethasone, luminescence; percent of negative control (+Dex): actives lie on both sides, concentration not given here; z-score: measured here: IL-1B alone, no Dex;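 as to percent of negative control (+Dex): 100% = mean signal of vehicle control wells on the plate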
# [3] = C. elegans survival during P. aeruginosa infection – whole organism (AID 651566);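 also: tested at 14 µM; sign flipped so higher z means a lower ratio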; conditions: C. elegans killed by P. aeruginosa, survival ratio
# [4] = pro-inflammatory signaling induction in mouse macrophages – cell-based, murine, luminescence (AID 652131); conditions: murine macrophage pro-inflammatory reporter, stronger effect = higher value
# [5] = molecular target: Cellular tumor antigen p53 (Homo sapiens) (UniProt P04637); assay: GFP-p53 level modulators in HPV16+ cells – imaging, known kinase inhibitor set, EGFP/DsRed ratio (AID 1053116); conditions: GFP-p53 stability, stronger effect = higher value; EGFP object count: measured here: GFP-p53 positive objects count;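 also: cells exposed to compounds for 24 h at 37 °C before reading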
# Chain of Cellular tumor antigen p53 (Homo sapiens) (P04637 whole entry, looked up): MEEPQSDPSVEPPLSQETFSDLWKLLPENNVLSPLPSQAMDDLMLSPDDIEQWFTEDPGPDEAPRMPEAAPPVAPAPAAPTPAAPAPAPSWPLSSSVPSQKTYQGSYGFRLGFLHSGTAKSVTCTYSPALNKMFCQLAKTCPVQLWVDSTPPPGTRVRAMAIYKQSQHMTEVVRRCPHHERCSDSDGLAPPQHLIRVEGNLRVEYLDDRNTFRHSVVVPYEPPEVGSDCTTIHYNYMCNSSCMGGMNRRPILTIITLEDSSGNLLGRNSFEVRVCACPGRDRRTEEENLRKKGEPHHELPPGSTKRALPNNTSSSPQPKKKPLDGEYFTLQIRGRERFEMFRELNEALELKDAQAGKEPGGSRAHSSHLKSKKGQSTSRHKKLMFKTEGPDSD
# [6] = inducers of IRF3 signaling, differentiated THP-1 – cell-based, PMA-stimulated THP-1, luminescence (AID 1053176); conditions: PMA-differentiated THP-1, IRF3 reporter luminescence; stronger effect = higher value
# [7] = MELAS cybrid and Rieske KO viability enhancers – cell-based, MELAS cybrids, Rieske KO mouse fibroblasts, CellTiter-Glo, primary screen (AID 1508586;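 active = mean z-score across replicates of 1.96 or higher in either the MELAS or the Rieske mutant cell line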;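 also: z relative to plate mean and SD of compound and empty wells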); conditions: low glucose
# [8] = viability loss with induced miR-34 in A549 – imaging, A549 dox-inducible miR-34, nuclei and caspase counts, primary screen (AID 1347080;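 active = compounds whose cell count with miR-34 switched on is under 0.7 times the count with it off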); conditions: A549 miR-34 inducible, Hoechst nuclei count, 48 h
# [9] = P. berghei load reduction in hepatocytes – cell-based, HepG2, luciferase luminescence, HepG2 viability, primary screen (AID 624349; in the data active = parasite load remaining mostly below about 12%, no sharp cut-off; inactive = mostly above about 10%;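 also: 100% = mean of DMSO negative control wells on the same plate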); conditions: P. berghei liver stage in HepG2, luciferase luminescence, concentration not given here; parasite load remaining: stronger effect = lower value; viability: measured here: HepG2 viability without parasites
# [10] = viability loss in pontine glioma line – cell-based, SU-DIPG-XIII, MIPE4.0, CellTiter-Glo, qHTS, dose response (AID 1347061; cut-off not given, nearly all actives have AC50 up to about 37 µM;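 also: cells exposed to compound for 48 hours before readout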); conditions: CellTiter-Glo ATP luminescence
# [11] = viability loss in pontine glioma line – cell-based, JHH-DIPG-1, MIPE4.0, CellTiter-Glo, qHTS, dose response (AID 1347062; cut-off not given, nearly all actives have AC50 up to about 27 µM); conditions: JHH-DIPG-1 viability, CellTiter-Glo ATP luminescence
# [12] = viability loss in pontine glioma line – cell-based, SU-DIPG-IV, MIPE4.0, CellTiter-Glo, qHTS, dose response (AID 1347063; cut-off not given, nearly all actives have AC50 up to about 30 µM;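 also: compound exposure lasted 48 hours before the viability readout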); conditions: CellTiter-Glo ATP luminescence
# [13] = viability loss in pontine glioma line – cell-based, SU-DIPG-XXV, MIPE5.0, CellTiter-Glo, qHTS, dose response (AID 1347065; cut-off not given, nearly all actives have AC50 up to about 26 µM;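 also: cells exposed to compound for 48 hours before ATP readout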); conditions: CellTiter-Glo ATP luminescence
# [14] = growth inhibition of DIPG cells – cell-based, MIPE4.0 library, CellTiter-Glo luminescence, qHTS (AID 1347066; cut-off not given, nearly all actives have AC50 up to about 30 µM;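 also: cells exposed to compound for 48 hours before readout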); conditions: SU-DIPG-VI viability, CellTiter-Glo ATP luminescence
# [15] = JHH-DIPG-1 glioma cell viability, MIPE5.0 library, CellTiter-Glo luminescence, qHTS (AID 1347067; cut-off not given, nearly all actives have AC50 up to about 26 µM;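 also: cells exposed to compound for 48 hours before readout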); conditions: JHH-DIPG-1 glioma viability, CellTiter-Glo ATP luminescence
# [16] = growth inhibition of DIPG cells – cell-based, MIPE5.0 library, qHTS (AID 1347068; cut-off not given, nearly all actives have IC50 up to about 30 µM); conditions: SU-DIPG-XXV viability
# [17] = MELAS cybrid survival, CellTiter-Glo 48 h, stronger effect = higher value
# [18] = Rieske KO mouse fibroblast survival, CellTiter-Glo 72 h
compound,measurement,setting,value
Nc1ncnc2occ(-c3ccc(NC(=O)Nc4cc(C(F)(F)F)ccc4F)cc3)c12,liver cell % of control,[1],62.2% and 49.5%
same,parasite % of control,[1],12.5% (inactive) and 10.2% (inactive)
same,percent of negative control (+Dex),[2],62.5% (inactive) and 72.5% (inactive)
same,z-score,[2],-4.27 and -2.6
same,z-score,[3],-0.79 (inactive) and 0.505 (inactive)
same,z-score,[4],0.268 (inactive) and -0.714 (inactive)
same,EGFP object count,[5],2 and 1
same,EGFP/DsRed ratio,[5],0.017 (inactive) and 0.0224 (inactive)
same,fraction signal,[6],-0.0025 (inactive) and -0.0215 (inactive)
same,z-score,[7]; [17],0.841 (inactive) and 3.25 (active)
same,z-score,[7]; [18],-0.123 and -0.164
Cn1cc(C2=C(c3cn(CCCN)c4ccccc34)C(=O)NC2=O)c2ccccc21,liver cell % of control,[1],148%
same,parasite % of control,[1],23.2% (inactive)
same,percent of negative control (+Dex),[2],104% (inactive)
same,z-score,[2],-0.65
same,EGFP object count,[5],39
same,EGFP/DsRed ratio,[5],0.871 (inactive)
same,fraction signal,[6],-0.0135 (inactive)
same,fold change,"[8]; stronger effect = lower value, cell number ratio, induced over uninduced",1.52 (inactive)
same,fold change,[8]; measured here: relative caspase fold change +Dox/-Dox,0.871
same,cell count,"[8]; measured here: total cells with miR-34 induction, stronger effect = lower value",5190
same,cell count,[8]; measured here: total cells without miR-34 induction,3420
COc1ccc(-c2nn3ncccc3c2-c2ccnc(Nc3ccc(F)c(F)c3)n2)cc1,liver cell % of control,[1],177%
same,parasite % of control,[1],16.9% (inactive)
same,percent of negative control (+Dex),[2],75.5% (inactive)
same,z-score,[2],-0.785
same,z-score,[3],1.61 (inactive)
same,z-score,[4],-0.312 (inactive)
same,EGFP object count,[5],4.5
same,EGFP/DsRed ratio,[5],0.039 (inactive)
same,fraction signal,[6],0.0025 (inactive)
same,z-score,[7]; [17],1.01 (inactive)
same,z-score,[7]; [18],-0.0344
COc1cc2ncn(-c3cc(OCc4ccccc4S(C)(=O)=O)c(C#N)s3)c2cc1OC,parasite load remaining,[9],28.4% (inactive)
same,viability,[9],80.2%
same,liver cell % of control,[1],84.7%
same,parasite % of control,[1],80.2% (inactive)
same,percent of negative control (+Dex),[2],72.5% (inactive)
same,z-score,[2],-0.135
same,z-score,[3],-0.355 (inactive)
same,z-score,[4],8.9 (active)
same,EGFP object count,[5],7.5
same,EGFP/DsRed ratio,[5],0.318 (inactive)
same,fraction signal,[6],0.0015 (inactive)
same,outcome,[10],inactive
same,outcome,[11],inactive
same,outcome,[12],inactive
same,outcome,[13],inactive
same,outcome,[14],inactive
same,outcome,[15],inactive
same,outcome,[16],inactive
same,z-score,[7]; [17],0.713 (inactive)
same,z-score,[7]; [18],-0.131
Cc1ccc(NC(=O)c2ccoc2)cc1-c1ccc(C(=O)NCC2CC2)cc1,liver cell % of control,[1],104%
same,parasite % of control,[1],120% (inactive)
same,percent of negative control (+Dex),[2],99.5% (inactive)
same,z-score,[2],0.73
same,z-score,[3],0.02 (inactive)
same,z-score,[4],-0.057 (inactive)
same,EGFP object count,[5],2
same,EGFP/DsRed ratio,[5],0.0344 (inactive)
same,fraction signal,[6],-0.016 (inactive)
same,z-score,[7]; [17],-1.06 (inactive)
same,z-score,[7]; [18],-0.276
CC1=C(C(=O)Nc2ccc3[nH]ncc3c2)C(c2ccc(Cl)c(Cl)c2)CC(=O)N1 (stereo unspecified),liver cell % of control,[1],100%
same,parasite % of control,[1],160% (inactive)
same,percent of negative control (+Dex),[2],83.5% (inactive)
same,z-score,[2],-1.08
same,z-score,[3],-0.52 (inactive)
same,z-score,[4],-0.714 (inactive)
same,EGFP object count,[5],2
same,EGFP/DsRed ratio,[5],0.0149 (inactive)
same,fraction signal,[6],-0.0025 (inactive)
same,z-score,[7]; [17],-0.00134 (inactive)
same,z-score,[7]; [18],-0.0171
O=C(Nc1n[nH]c2cc(-c3cc(F)ccc3F)ccc12)C1CC1,liver cell % of control,[1],90.7%
same,parasite % of control,[1],72.2% (inactive)
same,percent of negative control (+Dex),[2],81% (inactive)
same,z-score,[2],-0.38
same,z-score,[3],-0.655 (inactive)
same,z-score,[4],0.317 (inactive)
same,EGFP object count,[5],4
same,EGFP/DsRed ratio,[5],0.173 (inactive)
same,fraction signal,[6],-0.0055 (inactive)
same,z-score,[7]; [17],-0.186 (inactive)
same,z-score,[7]; [18],-0.425
